{"source": "the supplement of paper PMC11417369", "note": "The full ranking holds about 25,000 sequences; the median of “ln(normalized median fluorescence intensity)” is about 9.3, and the highest 2% start at about 10. What follows is part of a selection rich in the highest values, with near analogues and random picks from the rest.", "data": [{"test_system": "PF3D7_0420300 AP2 domain 1 (GST-tagged)", "assay": "gcPBM binding intensity (ln(normalized median fluorescence intensity)); higher = stronger DNA binding", "outline": "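The binding buffer was 1× PBS containing 1% milk, 0.2 mg/ml BSA, 0.5% salmon testes DNA and 0.03% Triton X-100. In it, GST-tagged P. falciparum DNA-binding domains expressed in E. coli were applied for 1 h to an Agilent 4 × 180k array of primer-extended double-stranded 36-bp intergenic genomic probes plus negative controls. Binding intensity, read with Alexa488 anti-GST antibody and a 488 nm scan, is the highest Masliner-normalised natural-log median intensity across replicate spots of either probe orientation.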", "values": [{"sequence": "AAGTAATTTGTTGACACACACACACGCATACCTATA [CACACA_site7140]", "gcPBM binding intensity (ln)": 10.2}, {"sequence": "TTTATTTATTAATACACACACACACCCAGACAAAAT [CACACA_site4292]", "gcPBM binding intensity (ln)": 10.2}, {"sequence": "AATATAAATAAAAACACACACACACGGATATTTATA [CACACA_site7134]", "gcPBM binding intensity (ln)": 10.3}, {"sequence": "TAATCGAAACAAAGAACATGCAAACATATACCTATA [TGCATGCA_site894]", "gcPBM binding intensity (ln)": 9.6}, {"sequence": "ATAAAATACAGATAAACACACATATAAACACCCATA [CACACA_site5381]", "gcPBM binding intensity (ln)": 9.92}, {"sequence": "TTTATTAATAAACACACACACACACCCAAAATAAAA [CACACA_site7966]", "gcPBM binding intensity (ln)": 10.2}, {"sequence": "AAAAAAAAAAAATAATGTACATATGTATTTGAGAAA [XGTACX_site3572]", "gcPBM binding intensity (ln)": 9.23}, {"sequence": "TATCCATATTTGTTCACACACACACCGATTTATATA [CACACA_site5888]", "gcPBM binding intensity (ln)": 10.1}, {"sequence": "GAGAAATTTATACATACACACATATAAATATTATAG [CACACA_site7819]", "gcPBM binding intensity (ln)": 9.6}, {"sequence": "AACAAAAAAACAAACACACACACACGCATATTTATA [CACACA_site7680]", "gcPBM binding intensity (ln)": 10.2}, {"sequence": "CAAACCCACGGACACACACACACAAAAATGATTAAA [CACACA_site5365]", "gcPBM binding intensity (ln)": 9.93}, {"sequence": "AAAAAATCAAAACACACACACACACCCAAAAAAAAA [CACACA_site1444]", "gcPBM binding intensity (ln)": 10.1}, {"sequence": "AATTAAAATAATAATACACACATCATAGAAAAAGAC [CACACA_site292]", "gcPBM binding intensity (ln)": 10.4}, {"sequence": "GTATCAAAAGAATACACACACACATACATATATATA [CACACA_site3796]", "gcPBM binding intensity (ln)": 10.2}, {"sequence": "ATATTTCATCTAGCTACACACATATAATAAATTATT [CACACA_site4094]", "gcPBM binding intensity (ln)": 9.53}, {"sequence": "ATAATATATATATAAACACACAAAAAAAATTATATA [CACACA_site1534]", "gcPBM binding intensity (ln)": 9.74}, {"sequence": "ATAATACCCAAGCACACACACACACCGATATATATA [CACACA_site8344]", "gcPBM binding intensity (ln)": 10.4}, {"sequence": "TTTAAAGTTTTATACACACACCAAAGTTATTCTAAT [CACACA_site6432]", "gcPBM binding intensity (ln)": 9.56}, {"sequence": "GAGAAATGGGGACACACACACATATTATAGATATAT [CACACA_site6829]", "gcPBM binding intensity (ln)": 10.1}, {"sequence": "TATATATATATAGGTTGTACATTTTGATGTTTACGT [XGTACX_site5503]", "gcPBM binding intensity (ln)": 9.42}, {"sequence": "TACTTACCAAAATACACACACACACCCAATATATAA [CACACA_site1871]", "gcPBM binding intensity (ln)": 10.1}, {"sequence": "CACGCATACGGACACACACACACACCGATATATATA [CACACA_site4521]", "gcPBM binding intensity (ln)": 10.3}, {"sequence": "AAAAAAAAAAAAAACACACACACACGCAGATATATA [CACACA_site6672]", "gcPBM binding intensity (ln)": 10.1}, {"sequence": "TAAAAGAAAGCACATACACACACAAAAAAAAAAAAG [CACACA_site8159]", "gcPBM binding intensity (ln)": 10.2}, {"sequence": "CACATATAAATATTAACACACATAATGAGTTATATA [CACACA_site7316]", "gcPBM binding intensity (ln)": 9.33}, {"sequence": "ACTTATTTATTTTTAGTGCATTTAGTTTTATTTTAT", "gcPBM binding intensity (ln)": 9.63}, {"sequence": "CTAGCAAATACATACACACACACACCGATACAGATA [CACACA_site5853]", "gcPBM binding intensity (ln)": 10.2}]}]}
